The list shows a part of the results. Values without a mark were called inactive. Calls of active or inactive are those of the source.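 How the source made its calls: active means average inhibition over replicates above about 50%, so the earlier screening hit is confirmed (limit read from the data); inactive means the rest, counted as false positives.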

The term inhibition denotes the relative decrease from the control value, in per cent.

The target in this experiment is Ubiquitin carboxyl-terminal hydrolase isozyme L5 (Homo sapiens) (UniProt Q9Y5K5). The experiment can be described thus: proteasome-bound UCH37 Ub-AMC cleavage inhibition – biochemical, Ub-AMC cleavage rate, fluorescence, confirmation (AID 624100).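 Further: based on cleavage rate fitted by regression over a 30 min kinetic read; 0% = proteasome plus Ub-AMC and 100% = Ub-AMC without proteasome.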 Particulars: at 20 µM, hits give high values.
Sequence of Ubiquitin carboxyl-terminal hydrolase isozyme L5 (Homo sapiens) (Q9Y5K5 whole entry, looked up): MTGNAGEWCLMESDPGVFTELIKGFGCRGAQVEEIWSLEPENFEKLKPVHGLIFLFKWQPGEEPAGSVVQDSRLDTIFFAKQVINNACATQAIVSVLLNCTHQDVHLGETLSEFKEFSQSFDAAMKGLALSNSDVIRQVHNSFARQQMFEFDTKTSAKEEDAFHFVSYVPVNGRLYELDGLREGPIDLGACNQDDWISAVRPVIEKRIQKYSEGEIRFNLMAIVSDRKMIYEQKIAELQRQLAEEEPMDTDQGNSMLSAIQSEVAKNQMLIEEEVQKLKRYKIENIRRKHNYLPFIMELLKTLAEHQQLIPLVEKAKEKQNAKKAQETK
`Cc1[nH][nH]c(=O)c1C(c1ccc(-c2ccc(Cl)cc2)o1)c1c(C)[nH][nH]c1=O`: the inhibition is 6.33%.
With `O=c1ccc2c(-c3ccccc3S(=O)(=O)O)c3ccc(O)c(O)c3oc-2c1O` the figure was 36.2%; with `O=C(O)C(c1ccccc1)N1C(=O)/C(=C\c2ccc(-c3cccc(Cl)c3)o2)SC1=S` (centres undefined), 67.4% (active).
Under `Cn1ccc(=Nc2ccc(NC(=O)c3ccc(N=c4ccn(C)c5ccc([N+](=O)[O-])cc45)cc3)cc2)cc1` stands 71.3% (active).
With `COc1cccc(C2/C(=C(/O)c3ccc(F)cc3)C(=O)C(=O)N2CCN(C)C)c1` (centres undefined) the figure was 12.7%; with `CC(=O)N1C(=O)/C(=C2\SC(=S)N(NC(=O)c3ccc(O)cc3)C2=O)c2ccccc21`, 63.5% (active); with `O=C(NC1CCCC1)C(c1ccc(N2CCOCC2)cc1)N(C(=O)c1ccco1)c1ccccc1F` (centres undefined), 4.55%.
For the molecule `Cc1ccc(Nc2cc(C)nc3c(C)ccc([N+](=O)[O-])c23)cc1`, the inhibition is 0.827%.
With `CCCCCCCCn1c2c(c(=N)c3c1CCC3)CCCC2` the figure was 42.2%; with `CC1CCCN(C(=O)c2ccc3c(c2)C(=O)N(CCC2=CCCCC2)C3=O)C1` (centres undefined), 61% (active).
With `COCCN1C=C2C(=O)C(C)(OC(=O)C3CCCC3)C(=O)C=C2C=C1c1ccsc1` (centres undefined) the figure was 24.9%; with `O=C1Nc2ccc([N+](=O)[O-])cc2C1=Nc1cccc(CO)c1`, -1.27%; with `CC(OC(=O)c1c(F)cccc1F)C(=O)NCCC1=CCCCC1` (centres undefined), 32.7%.
With `CC(C)CC[n+]1ccn(C2=C([O-])c3ccccc3C(=O)/C2=N\S(=O)(=O)c2ccccc2)c1` the figure was 29.9%.

The values are drawn from PubChem BioAssay AID624100 (ICCB-Longwood Screening Facility, Harvard Medical School, 2012).
